Assay results as given in PubChem BioAssay (NCI).
Where “and” joins values, the source holds several entries; their conditions need not be identical. Identical values can stand only once. About 83,000 compounds went through this panel and 20% of them were active in at least one assay; those are over-represented in the sample as a whole.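 Percent growth is the endpoint: 0 to 100 indicates growth inhibition (40 means 60% inhibition), 0 means no net growth, and negative values indicate cell death.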 A number with no mark means an inactive call. Calls of active or inactive are those of the source.

What follows are molecules tested on MDA-MB-468 breast (assay: NCI-60 one-dose screen, 48 h (100 = growth as untreated, 0 = no growth, -100 = all killed)). Conditions: 10 µM unless noted.
Procedure: Growth inhibition of the MDA-MB-468 human Breast tumor cell line is measured as a screen for anti-cancer activity. Cells are grown in 96 well plates and exposed to the test compound for 48 hours. Compounds are tested at a single concentration, which is 10^-5 M for most compounds. The reported endpoint is percent growth (GI% or GIPRCNT), where numbers from 0 - 100% represent growth inhibition, and numbers from -100% - 0 represent cell death. For example, a value of 40 represents 60% growth inhibition. A value of 0 means no net growth occurred over the course of the experiment. A value of -40 indicates 40% of cells at the beginning of the experiment died by the end of the experiment. A value of -100 means all cells are dead at the end of the experiment.
NCI-60 Human Tumor Cell Lines Screen was performed using the standard one-dose NCI protocol, which is described in more detail at https://dtp.cancer.gov/discovery_development/nci-60/default.htm.
Compounds with GIPRCNT values below 10 were considered active. Activity score was based on GIPRCNT using the following formula: […]
Score is 0 for GIPRCNT values of 100 or above, 50 for GIPRCNT values of 0, and 100 for GIPRCNT values of -100.

| SMILES | growth |
| --- | --- |
| CC(=O)Nc1ccc(Sc2ccc([N+](=O)[O-])o2)cc1 | 4.76% (active) |
| CNc1ccc2nc3ccc(=[N+](C)C)cc-3sc2c1 | -48.1% (active) and -39.5% (active) |
| COc1ccc2c(c1)NC(=O)CN2c1nc(NC2CC2)nc2ccccc12 | 8.4% (active) |
| CN1CCN(C(=O)C(C)(C)c2ccc(C(=O)Nc3cn4cc(-c5ccncc5)ccc4n3)cc2)CC1 | -16.2% (active) |
| COc1c(OCCCN2CCOCC2)ccc2c3n(c(=NC(=O)c4cnc(N)nc4)nc12)CCN3 | -23.5% (active) |
| CCNC(=O)N1CCc2cc(OC)c(OCCc3ccc(OC)nc3)cc2C1c1ccc(C)cc1C (stereo not given) | 8.04% (active) |
| C/C(O)=C(\C=N\C(N)=S)C(=O)Nc1ccccc1 | 92.8% |
| CC(=O)c1nn(-c2ccccc2)/c(=N\N=C\c2coc3ccc(F)cc3c2=O)s1 | 115% |
| Br/C(=N\Nc1nn[nH]n1)c1ccccc1 | 104% |
| O=C1Nc2ccccc2/C1=C/C(=N/c1nnc(-c2ccc(Cl)cc2)s1)c1ccccc1 | 27.8% |
| CCCCOC(=O)C1OC(Oc2ccc3c(C)cc(=O)oc3c2)[C@@H](OC(C)=O)C(OC(C)=O)C1OC(C)=O (stereo not given in full) | 101% |
| CC/C=C/C/C=C/C/C=C/C/C=C/C/C=C/C/C=C/CCC(=O)Nc1ccn([C@@H]2O[C@H](CO)[C@@H](O)C2(F)F)c(=O)n1 | 21.5% |
| CCCCCCCCCCCCCCCCNC(=S)N/N=C/c1ccc(OC)cc1 | 108% |
| O=C(Cc1ccccc1)NC(c1ccc(Cl)cc1)c1c(O)ccc2ccccc12 (stereo not given) | 7.01% (active) |
| Cn1c(O)c(N=NC(=O)c2cc(-c3ccccc3)on2)c2ccccc21 | 107% |
| Cc1cc(SCc2ccccc2)nc(N)n1 | 110% |
| C=C(C)[C@@H]1CC[C@]2(C)[C@H](CC=C3[C@@H]4[C@H](C)[C@@H](C)CC[C@]4(CO)CC[C@]32C)[C@@]1(C)CCCN | -54.7% (active) |
| COc1cccc(Cc2nn3cc(-c4ccccc4)nc3s2)c1 | 92.1% |
| C[C@H]1[C@H](C)CC[C@]2(CO)CC[C@]3(C)C(=CC[C@@H]4[C@@]5(C)CCCNC(C)(C)[C@@H]5CC[C@]43C)[C@H]12 | -78.6% (active) |
| C=CCn1cc(-c2nc3ccccc3s2)c2cc(-c3ccc4c5c(cccc35)C(=O)N(CCN3CCNCC3)C4=O)ccc21 | 88.4% |

| SMILES | growth |
| --- | --- |
| COc1cc2ncnc(Nc3cccc(Cl)c3F)c2cc1OC(=O)N1CCN(C)C[C@H]1C | -10.7% (active) |
| Cn1cc(-c2nn3cc(-c4ccncc4)nc3s2)c2cc(Br)ccc21 | 74.9% |
| CC1=NC(=S)NC(c2ccccc2)/C1=C1/CC(c2ccccc2O)NN1 (stereo not given) | 107% |
| N#Cc1ccc(OC(=O)Nc2c(Cl)cc(Cl)cc2Cl)cc1 | 97% |
| C(=C1c2ccccc2-c2ccccc21)c1ccncc1 | 0.207% (active) |
| O=C(Cn1cc[n+](CC(=O)c2ccc(-c3ccccc3)cc2)c1)Nc1cccc2cccnc12 | 8.42% (active) |
| Cc1c(CN)cc(-c2ccc(Cl)cc2)n1-c1ccccc1 | 18.7% |
| O=C1/C=C/[C@@H](O)[C@@H]2C[C@@H](O)C[C@H]2/C=C/CCC[C@@H](C(F)(F)F)O1 | -40.7% (active) |
| CCN1C(=O)N(CC)C2C1NN=C1SC(c3ccccc3)=CC(=O)N12 (stereo not given) | 5.17% (active) |
| CSc1ccc(-c2n[nH]nc2-c2cc3ccccc3s2)cc1 | 54% |
| N=C(N)c1ccc(-c2ccc(-c3cc(Cl)cc(Cl)c3)o2)nc1 | -73.9% (active) |
| Nc1nc2c(c(-c3nc(N)nc4c3CCc3ccccc3-4)n1)CCc1ccccc1-2 | 112% |
| Cc1cccc(C)c1NCc1nc(-c2ccccc2)n[nH]1 | 122% |
| COc1ccc(/C=C/C(=O)c2c(C)nc3ccccc3c2/C=C/c2ccccc2)cc1O | 40.1% |
| Cc1ccc(S(=O)(=O)Nc2ccc(-c3cc(-c4cccc(F)c4)c(C#N)c(N)n3)cc2)cc1 | -14.9% (active) |
| COc1cc(/C=C2\CCC/C(=C\c3cc(CN4CCCC4)c(O)c(OC)c3)C2=O)cc(CN2CCCC2)c1O | 67.2% |
| COc1ncnc2c1ncn2C/C(Br)=C(\Br)CCl | 16.9% |
| O=C1C(Cl)=C(Cl)C(=O)c2c1nc1n2CCCC1 | 96.7% |
| Cc1cc(Cl)cc(CN(Cc2ccccc2)Cc2c(O)ccc3ccccc23)c1O | 102% |
| Cc1ccccc1NC(=O)Cc1csc2[n+]1C(=O)/C(=C/c1ccc([N+](=O)[O-])cc1)S2 | 116% |
